Test results reported in PubChem BioAssay (NCI).
About 79,000 compounds went through this panel and 15% of them were active in at least one assay; those are over-represented in the sample as a whole. The source made the active and inactive calls. No stated cut-off is given here; in the data, active means growth inhibition above about 70%; inactive means the rest.

Legend:
[1] = NCI Yeast Anticancer Drug Screen. Data for the rad50 strain (AID 155);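 further: 0% = growth of vehicle-only cultures of the same strain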; conditions: S. cerevisiae rad50 strain growth inhibition, stronger effect = higher value
In short: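 Vehicle-treated cultures provide the reference for the growth inhibition reported for compound-exposed, repair-deficient yeast.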

[2] = NCI Yeast Anticancer Drug Screen. Data for the mec2-1 strain (AID 157); conditions: S. cerevisiae mec2-1 strain, stronger effect = higher value
In short: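 Vehicle-treated cultures served as reference for growth inhibition of compound-exposed mec2-1 yeast.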

[3] = NCI Yeast Anticancer Drug Screen. Data for the sgs1 mgt1 strain (AID 161);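 further: 0% = growth of cultures given vehicle only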; conditions: S. cerevisiae sgs1 mgt1 strain, stronger effect = higher value
In short: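 Mutant yeast exposed to compound; growth scored against vehicle-only wells.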

[4] = NCI Yeast Anticancer Drug Screen. Data for the cln2 rad14 strain (AID 165);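 further: 0% = growth equal to vehicle treated cultures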; conditions: S. cerevisiae cln2 rad14 strain, stronger effect = higher value
In short: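 Each compound was tested on cln2 rad14 yeast. Inhibition of growth was calculated against vehicle-exposed controls.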

[5] = NCI Yeast Anticancer Drug Screen. Data for the bub3 strain (AID 167); conditions: S. cerevisiae bub3 mutant strain, stronger effect = higher value
In short: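 Mutant yeast screening strain plus compound; vehicle-treated cultures serve as the 0% inhibition reference.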

[6] = NCI Yeast Anticancer Drug Screen. Data for the mlh1 rad18 strain (AID 175); conditions: S. cerevisiae mlh1 rad18 strain growth inhibition, stronger effect = higher value
In short: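 Vehicle-treated cultures served as the reference for growth inhibition in a yeast strain carrying DNA damage repair alterations exposed to each compound.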

[7] = at 5.0 µM (retest, dose inferred, filed as 0.5)
[8] = at 50.0 µM (retest, dose inferred, filed as 5.0)

Measured: growth inhibition

Cc1ccc(COCO)c(O)c1
inactive: [1]; [7] -1% | [1]; [8] -8% | [1]; at 50.0 µM -6.7% | [2]; [7] 0% | [2]; [8] 2% | [2]; at 50.0 µM 35.8% | [3]; [7] 2% | [3]; [8] -4% | [3]; at 50.0 µM -10.8% | [4]; [7] -7% | [4]; [8] -3% | [4]; at 50.0 µM -18.1% | [5]; [7] -3% | [5]; [8] -4% | [5]; at 50.0 µM -0.15% | [6]; [7] -1% | [6]; [8] -4% | [6]; at 50.0 µM -16.4%

CN=c1sc2c(n1C)C(=O)c1ccccc1C2=O
active: [1]; at 50.0 µM 82.6% | [2]; at 50.0 µM 75.7% | [3]; at 50.0 µM 87.8% | [6]; at 50.0 µM 80.8%
inactive: [1]; [7] 26% | [1]; [8] 48% | [2]; [7] 17% | [2]; [8] 40% | [3]; [7] 31% | [3]; [8] 49% | [4]; [7] 21% | [4]; [8] 23% | [4]; at 50.0 µM 25.6% | [5]; [7] 28% | [5]; [8] 64% | [5]; at 50.0 µM 65.9% | [6]; [7] 23% | [6]; [8] 54%

CC(=O)OC1C(O)C(C)OC(OC(=O)C2CCC3C(C2)OC2(CC(OC(=O)/C=C/c4ccccc4)C(C)CO2)C32CO2)C1OC1OC(C)C(O)C(O)C1O (stereo not given)
inactive: [1]; [7] 23% | [2]; [7] 18% | [3]; [7] 26% | [3]; at 50.0 µM 47.1% | [4]; [7] 17% | [5]; [7] 21% | [6]; [7] 34%
active: [1]; [8] 97% | [1]; at 50.0 µM 88% | [2]; [8] 98% | [2]; at 50.0 µM 89.9% | [3]; [8] 98% | [4]; [8] 92% | [4]; at 50.0 µM 75.6% | [5]; [8] 97% | [5]; at 50.0 µM 88% | [6]; [8] 97% | [6]; at 50.0 µM 88%

Cc1cc(=O)c2cc(N=Cc3ccc([N+](=O)[O-])o3)ccc2o1
active: [1]; [8] 72% | [1]; at 50.0 µM 74.9%
inactive: [1]; [7] -1% | [2]; [7] -10% | [2]; [8] 23% | [2]; at 50.0 µM 17.9% | [3]; [7] -6% | [3]; [8] 54% | [3]; at 50.0 µM 42.6% | [4]; [7] 0% | [4]; [8] 10% | [4]; at 50.0 µM 21.2% | [5]; [7] -4% | [5]; [8] 6% | [5]; at 50.0 µM 6.1% | [6]; [7] 10% | [6]; [8] 49% | [6]; at 50.0 µM 40%

O=C1C(SCCO)=C(SCCO)C(=O)c2ccccc21
inactive: [1]; [7] 8% | [2]; [7] 20% | [2]; [8] 61% | [2]; at 50.0 µM 57.5% | [3]; [7] 16% | [3]; [8] 66% | [3]; at 50.0 µM 66.7% | [4]; [7] -4% | [4]; [8] 48% | [4]; at 50.0 µM 17.8% | [5]; [7] 44% | [6]; [7] 17%
active: [1]; [8] 87% | [1]; at 50.0 µM 87% | [5]; [8] 83% | [5]; at 50.0 µM 89.3% | [6]; [8] 77% | [6]; at 50.0 µM 93.7%

C(=N\Nc1c2ccccc2nc2ccccc12)/c1ccc2c(c1)OCO2
inactive: [1]; [7] 0% | [2]; [7] 7% | [3]; [7] 0% | [4]; [7] 2% | [5]; [7] -11% | [6]; [7] 1%
active: [1]; [8] 97% | [1]; at 50.0 µM 99.3% | [2]; [8] 99% | [2]; at 50.0 µM 84.8% | [3]; [8] 99% | [3]; at 50.0 µM 99.4% | [4]; [8] 89% | [4]; at 50.0 µM 82% | [5]; [8] 93% | [5]; at 50.0 µM 99.2% | [6]; [8] 98% | [6]; at 50.0 µM 99.3%

Cc1ccc(S(=O)(=O)NC(Cc2ccccc2)C(=O)CCl)cc1 (stereo not given)
inactive: [1]; [7] 61% | [2]; [7] 66% | [4]; [7] 44%
active: [1]; [8] 99% | [1]; at 50.0 µM 89.9% | [2]; [8] 99% | [2]; at 50.0 µM 92.8% | [3]; [7] 74% | [3]; [8] 98% | [3]; at 50.0 µM 88.8% | [4]; [8] 88% | [4]; at 50.0 µM 84.8% | [5]; [7] 79% | [5]; [8] 99% | [5]; at 50.0 µM 84.5% | [6]; [7] 86% | [6]; [8] 98% | [6]; at 50.0 µM 84.7%

N#CC(C#N)C(c1ccccc1)c1ccccc1
inactive: [1]; [7] -4% | [1]; [8] 5% | [1]; at 50.0 µM 13.1% | [2]; [7] 6% | [2]; [8] 20% | [2]; at 50.0 µM 17.9% | [3]; [7] 1% | [3]; [8] -41% | [3]; at 50.0 µM 11% | [4]; [7] -3% | [4]; [8] -10% | [4]; at 50.0 µM -1.1% | [5]; [7] 0% | [5]; [8] 0% | [5]; at 50.0 µM 1.75% | [6]; [7] -1% | [6]; [8] 2% | [6]; at 50.0 µM 10.5%

O=C1c2ccccc2C(=O)c2sc(Nc3ccc(Cl)c(Cl)c3)nc21
active: [1]; [7] 89% | [1]; [8] 98% | [1]; at 50.0 µM 90% | [2]; [7] 86% | [2]; [8] 98% | [2]; at 50.0 µM 92.8% | [3]; [7] 99% | [3]; [8] 98% | [3]; at 50.0 µM 93.2% | [4]; [8] 98% | [4]; at 50.0 µM 88% | [5]; [7] 99% | [5]; [8] 97% | [5]; at 50.0 µM 91.2% | [6]; [7] 91% | [6]; [8] 97% | [6]; at 50.0 µM 91.3%
inactive: [4]; [7] 68%

CC1(C)OC(C(COC(=O)c2ccc([N+](=O)[O-])cc2)OS(=O)(=O)c2ccc([N+](=O)[O-])cc2)C(C(SCc2ccccc2)SCc2ccccc2)O1 (stereo not given)
active: [1]; [8] 97% | [2]; [8] 99% | [3]; [8] 98% | [4]; [8] 92% | [5]; [8] 99% | [6]; [8] 98%
inactive: [1]; [7] 12% | [1]; at 50.0 µM 43.6% | [2]; [7] 1% | [2]; at 50.0 µM 33.5% | [3]; [7] 4% | [3]; at 50.0 µM 46.6% | [4]; [7] -9% | [4]; at 50.0 µM 7.75% | [5]; [7] -2% | [5]; at 50.0 µM 15.3% | [6]; [7] 8% | [6]; at 50.0 µM 67%
